Records with an inconclusive call do not appear. The source made the active and inactive calls. Unless noted, calls come from the whole dose curve; as a rule, active = well fitted curve in the direction sought with a large enough effect in the repeat runs; inconclusive = weak or mixed curves; inactive = no such curve, though single readings can be large; an effect the other way counts as inactive or inconclusive.
Experiments:
[1] = qHTS assay to identify small molecule antagonists of the retinoid acid receptor (RAR) signaling pathway - cell viability counter screen (AID 1159551); note: nearly all actives have a fitted effect of over 35% in size
Summary of the method: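 Luminescent ATP quantitation (CellTiter-Glo) gave cell viability in C3RL4 cells exposed to test chemicals for 6 h at 37 C alongside 1 uM final retinol.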

[2] = qHTS assay to identify small molecule antagonists of the retinoic acid receptor (RAR) signaling pathway (AID 1159552; note: nearly all actives have a fitted effect of over 50% in size)
Summary of the method: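 Cells of the C3RL4 line were seeded, incubated overnight, then dosed with compounds in DMSO followed immediately by retinol (1 uM final). Six hours later luciferase detection reagent went in; signal was measured after 30 min at RT.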

[3] = target: Luciferin 4-monooxygenase (Photinus pyralis) (UniProt P08659); assay: qHTS assay to identify small molecule inhibitors of firefly luciferase (AID 1224835); note: nearly all actives have a fitted effect of over 25% in size
Summary of the method: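 Inhibition of purified Photinus luciferase is measured by luminescence. Substrate levels (D-luciferin, ATP) sit at their KM values. Each compound is tested in a concentration series.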

[4] = qHTS assay to identify small molecule agonists of the constitutive androstane receptor (CAR) signaling pathway - cell viability counter screen (AID 1224836); note: nearly all actives have a fitted effect of over 45% in size
Summary of the method: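 HepG2-CYP2B6-hCAR, 2500 cells/well, 4 h pre-incubation; cpd 15 conc + PK11195 0.75 uM final; 23 h, 37 C/5% CO2; CellTiter-Fluor, fluorescence.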

[5] = qHTS assay to identify small molecule antagonists of the constitutive androstane receptor (CAR) signaling pathway - cell viability counter screen (AID 1224837); note: nearly all actives have a fitted effect of over 45% in size
Summary of the method: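 HepG2-CYP2B6-hCAR cells, 2500/well, 4 hr pre-incubation; compound titration, 15 conc.; CITCO 50 nM final; 23 hr, 37 C/5% CO2; CellTiter-Fluor, fluorescence intensity.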

[6] = target: Nuclear receptor subfamily 1 group I member 3 (Homo sapiens) (UniProt Q14994); assay: qHTS assay to identify small molecule antagonists of the constitutive androstane receptor (CAR) signaling pathway (AID 1224838);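 note: HepG2 cells stably expressing hCAR with CYP2B6 luciferase reporter stimulated by CITCO; nearly all actives have a fitted effect of over 40% in size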
Summary of the method: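 HepG2-CYP2B6-hCAR cells; 4 h pre-incubation; cpd (15 conc) + CITCO 50 nM final; 24 h, 37 C/5% CO2; ONE-Glo, luminescence.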

[7] = target: Nuclear receptor subfamily 1 group I member 3 (Homo sapiens) (UniProt Q14994); assay: qHTS assay to identify small molecule agonists of the constitutive androstane receptor (CAR) signaling pathway (AID 1224839);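 note: HepG2 cells stably carrying human CAR and a CYP2B6 luciferase reporter; nearly all actives have a fitted effect of over 15% in size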
Summary of the method: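 HepG2-CYP2B6-hCAR cells, 2500/well, 4 h pre-incubation; compounds 15 conc.; PK11195 0.75 uM final; 24 h, 37 C/5% CO2; ONE-Glo luciferase read.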

[8] = qHTS assay to identify small molecule antagonists of the estrogen related receptor signaling pathway with the pleiotropic PPARgamma coactivator (PGC) from Tox21 10K library - cell viability counter screen (AID 1224840; active = well fitted cell-killing curve with a large enough effect in the repeat runs, not every such curve was filed as active; note: nearly all actives have a fitted effect of over 40% in size)
Summary of the method: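 PGC/ERR cells, 2,000/well; 6 h pre-incubation 37 C/5% CO2; cpd in DMSO via pin tool; 17.5 h 37 C; CellTiter-Fluor, 30 min; fluorescence.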

[9] = target: Thyrotropin receptor (Homo sapiens) (UniProt P16473); assay: qHTS assay to identify small molecule agonists of the thyroid stimulating hormone receptor (TSHR) signaling pathway (AID 1224843; calls by dose curve; note: nearly all actives have a fitted effect of over 45% in size)
Summary of the method: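 HEK293 cells stably bearing the thyrotropin receptor were plated at 800 cells/well and challenged with compound (30 min, RT). Accumulated cAMP was quantified via cAMP-d2 competing for cryptate-tagged antibody.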

[10] = qHTS assay to identify small molecule agonists of the hypoxia (HIF-1) signaling pathway - cell viability counter screen (AID 1224844; calls by dose curve; note: nearly all actives have a fitted effect of over 50% in size)
Summary of the method: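 ME-180 HRE-bla cells, 2,000/well, 0.5% dialyzed FBS; 5 hr settle, 17 hr compound at 37C/5% CO2; CCF4-AM reporter read first, then CellTiter-Glo luminescence after 30 min RT.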

[11] = qHTS assay to identify small molecule agonists of H2AX (AID 1224845; active = well fitted activation curve with a large enough effect in the signal ratio in the repeat runs, not every such curve was filed as active; the % refers to the signal ratio)
Summary of the method: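 Phospho-H2AX Ser139 measured by HTRF (ex 320 nm; em 665 and 620 nm) after 24 hr antibody incubation. Compounds, 15 concentrations, 0.76% DMSO, were applied to CHO-K1 cells for 3hr at 37C before lysis.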

[12] = qHTS assay to identify small molecule agonists of the hypoxia (HIF-1) signaling pathway (AID 1224846; active = well fitted activation curve with a large enough effect in the signal ratio in the repeat runs, not every such curve was filed as active; the % refers to the signal ratio)
Summary of the method: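 Cell line: CellSensor HRE-bla ME-180; 2,000 cells/well; 0.5% dialyzed FBS; 5 h preincubation; DMSO compound pin transfer; 17 h, 37C, 5% CO2; CCF4-AM added; bla FRET signal scored for activation.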

[13] = qHTS assay to identify small molecule agonists of H2AX - cell viability counter screen (AID 1224847; calls by dose curve;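 note: wild-type CHO-K1 cells; top concentration of the series differs between compounds; nearly all actives have a fitted effect of over 30% in size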)
Summary of the method: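 Cells plated first: CHO-K1, 1000 per well in 10% FBS medium, incubated overnight at 37C. Then 15-point compound titration added (final DMSO 0.76%) for 3 hr. Finally CellTiter-Glo added and luminescence read.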

[14] = qHTS RealTime-Glo MT Cell Viability Assay in HepG2 cells - 24 hour (AID 1224867); note: nearly all actives have a fitted effect of over 50% in size
Summary of the method: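 HepG2 suspension premixed with RealTime-Glo reagents is plated at 600 cells per well and left 5 h at 37 C/5% CO2. Compounds in DMSO then go in, and bioluminescence reflecting viable cell number is recorded over 40 h.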

[15] = qHTS assay to identify small molecule antagonists of the estrogen related receptor (ERR) signaling pathway from Tox21 library - cell viability counter screen (AID 1224834); note: nearly all actives have a fitted effect of over 30% in size
Summary of the method: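 Fluorescence from CellTiter-Fluor gives the viability read-out, taken 30 min after reagent addition. Before that, ERR cells seeded 6 h earlier were incubated with compounds for 17.5 h at 37 C.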

[16] = qHTS assay to identify small molecule antagonists of the estrogen related receptor signaling pathway with the pleiotropic PPARgamma coactivator (PGC) from Tox21 10K library (AID 1224841; call rule not given here; note: actives are mostly falling curves and most rising ones were filed inactive; nearly all actives have a fitted effect of over 50% in size; note: potency is the fitted concentration of half-maximal effect)
Summary of the method: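 PGC/ERR cell line, 2,000 cells/well; 6 h pre-incubation 37 C/5% CO2; compounds (DMSO) pinned in; 18 h, 37 C; One-Glo, 30 min RT; luminescence.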

[17] = qHTS assay to identify small molecule agonists of the estrogen related receptor (ERR) signaling pathway from Tox21 library (AID 1224849; calls by dose curve; note: nearly all actives have a fitted effect of over 15% in size); settings: ERR reporter cell line, ONE-Glo luciferase, 18 h; at 92.4 µM (top of the series) unless noted
Summary of the method: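 ERR cells, 6 h pre-incubation 37 C/5% CO2; cpd in DMSO pinned; 18 h 37 C; ONE-Glo added, 30 min RT; luminescence read. Agonist mode, qHTS.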

[18] = qHTS assay to identify small molecule antagonists of the estrogen related receptor (ERR) signaling pathway from Tox21 library (AID 1224848); note: nearly all actives have a fitted effect of over 50% in size
Summary of the method: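 Reading was by luminescence 30 min after ONE-Glo addition. Before that, ERR cells at 2,000 per well had rested 6 h at 37 C/5% CO2 and then received pin-tooled compounds in DMSO for 18 h at 37 C.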

[19] = qHTS assay to identify small molecule agonists of the estrogen related receptor signaling pathway with the pleiotropic PPARgamma coactivator (PGC) from Tox21 10K library (AID 1224842); note: nearly all actives have a fitted effect of over 15% in size
Summary of the method: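 Luminescence from One-Glo (30 min, room temperature) measured after PGC/ERR cells had 18 h at 37 C with pinned compound (23 nL in DMSO). Cells had been seeded at 2,000 per well and pre-incubated 6 h.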

[20] = qHTS assay to identify small molecule agonists of the retinoic acid receptor (RAR) signaling pathway (AID 1159553)
Summary of the method: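 Luminescence from a RARE-driven luciferase reporter in C3RL4 cells served as the read-out, measured after 30 min with detection reagent at room temperature. Compounds in DMSO were applied for 6 hr at 37 C following overnight seeding.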
% is set by controls: 0 for no effect and ±100 for the full control effect.

Sequence of Luciferin 4-monooxygenase (Photinus pyralis) (P08659 whole entry, looked up): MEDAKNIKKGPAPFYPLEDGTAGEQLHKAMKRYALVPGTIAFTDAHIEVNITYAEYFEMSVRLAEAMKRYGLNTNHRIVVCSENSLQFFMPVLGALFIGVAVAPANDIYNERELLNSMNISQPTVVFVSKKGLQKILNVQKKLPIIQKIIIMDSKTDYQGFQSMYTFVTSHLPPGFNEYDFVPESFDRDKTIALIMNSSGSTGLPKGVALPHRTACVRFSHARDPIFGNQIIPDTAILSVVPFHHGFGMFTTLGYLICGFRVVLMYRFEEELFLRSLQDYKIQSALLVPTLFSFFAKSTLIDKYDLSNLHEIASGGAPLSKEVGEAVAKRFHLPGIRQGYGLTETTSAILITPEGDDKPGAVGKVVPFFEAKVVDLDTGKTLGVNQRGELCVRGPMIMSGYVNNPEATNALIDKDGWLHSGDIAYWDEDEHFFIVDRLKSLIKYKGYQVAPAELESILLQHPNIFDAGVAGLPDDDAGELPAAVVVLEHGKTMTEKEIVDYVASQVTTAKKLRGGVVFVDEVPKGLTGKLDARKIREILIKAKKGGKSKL
Sequence of Nuclear receptor subfamily 1 group I member 3 (Homo sapiens) (Q14994 whole entry, looked up): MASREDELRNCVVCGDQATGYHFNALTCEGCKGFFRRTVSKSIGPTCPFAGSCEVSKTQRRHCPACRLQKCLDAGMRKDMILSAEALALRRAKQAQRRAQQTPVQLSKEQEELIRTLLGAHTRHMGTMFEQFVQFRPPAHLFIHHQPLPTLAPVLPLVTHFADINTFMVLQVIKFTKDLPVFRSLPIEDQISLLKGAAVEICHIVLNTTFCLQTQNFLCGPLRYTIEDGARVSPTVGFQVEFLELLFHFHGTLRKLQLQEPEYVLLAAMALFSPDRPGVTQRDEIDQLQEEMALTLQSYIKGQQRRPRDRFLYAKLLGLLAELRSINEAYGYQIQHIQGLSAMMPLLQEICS
Sequence of Thyrotropin receptor (Homo sapiens) (P16473 whole entry, looked up): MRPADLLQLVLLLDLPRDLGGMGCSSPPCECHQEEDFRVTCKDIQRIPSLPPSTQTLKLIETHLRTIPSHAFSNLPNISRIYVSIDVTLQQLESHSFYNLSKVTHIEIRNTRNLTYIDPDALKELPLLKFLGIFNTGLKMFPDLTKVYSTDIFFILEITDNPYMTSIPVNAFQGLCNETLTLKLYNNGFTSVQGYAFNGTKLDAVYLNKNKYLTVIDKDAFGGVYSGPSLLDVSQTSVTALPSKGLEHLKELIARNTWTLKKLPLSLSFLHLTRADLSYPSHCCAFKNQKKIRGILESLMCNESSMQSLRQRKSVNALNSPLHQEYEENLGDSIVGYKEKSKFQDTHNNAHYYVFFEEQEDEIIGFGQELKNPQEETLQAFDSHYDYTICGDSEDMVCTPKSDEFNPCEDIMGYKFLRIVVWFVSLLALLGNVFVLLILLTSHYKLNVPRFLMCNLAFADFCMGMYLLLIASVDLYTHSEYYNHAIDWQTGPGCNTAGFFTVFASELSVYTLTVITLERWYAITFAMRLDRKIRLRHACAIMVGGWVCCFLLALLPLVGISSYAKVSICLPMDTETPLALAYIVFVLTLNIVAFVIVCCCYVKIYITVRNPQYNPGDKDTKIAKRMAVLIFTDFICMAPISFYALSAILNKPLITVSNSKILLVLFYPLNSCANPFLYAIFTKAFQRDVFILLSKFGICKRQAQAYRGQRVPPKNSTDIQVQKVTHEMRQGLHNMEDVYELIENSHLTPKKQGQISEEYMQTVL

CC(C)C(C)C
inactive: outcome [1] | outcome [2] | Potency [3] | outcome [4] | outcome [5] | outcome [6] | Potency [7] | outcome [8] | Potency [9] | outcome [10] | outcome [11] | outcome [12] | outcome [13] | outcome [14]

CCC(=O)OCCOc1ccccc1
inactive: outcome [1] | outcome [2] | Potency [3] | outcome [4] | outcome [5] | outcome [8] | Potency [9] | outcome [10] | outcome [11] | outcome [12] | outcome [13] | outcome [14]

Cc1ccc(O)c(C(=O)c2ccccc2)c1
inactive: outcome [1] | outcome [2] | outcome [15] | Potency [3] | outcome [4] | outcome [5] | outcome [6] | outcome [8] | Potency [16] | Potency [9] | outcome [10] | outcome [11] | outcome [12] | activity change, positive = activation [17] -3.28% | outcome [14]

C[C@@H]1NC(=O)[C@@H](N)CNC(=O)[C@H](C2CCNC(N)=N2)NC(=O)/C(=C/NC(N)=O)NC(=O)[C@H](CNC(=O)C[C@@H](N)CCCN)NC1=O (some centres not stated)
inactive: activity change, negative = cytotoxicity [1] 5.1% [at 0.349 µM] | activity, negative = inhibition [2] 21% [at 0.349 µM] | viability change, negative = cytotoxic [15] -0.374% [at 0.349 µM] | viability change, negative = cytotoxic [4] -0.0447% [at 0.349 µM] | activity change, negative = cytotoxicity [5] 0.72% [at 0.349 µM] | activity, negative = inhibition [6] -10.7% [at 0.349 µM] | activation [7] 4.38% [at 0.349 µM] | viability change, negative = cytotoxic [8] 10.7% [at 0.349 µM] | activation [9] -10.7% [at 0.349 µM] | activity change, negative = cytotoxicity [10] 3.53% [at 0.29 µM] | activation (H2AX phosphorylation) [11] -2.47% [at 0.582 µM] | activation [12] -0.509% [at 0.291 µM] | activity change, negative = cytotoxicity [13] 1.7% [at 0.582 µM] | activity change, negative = cytotoxicity [14] 4.49% [at 0.29 µM]

C=CCn1cc[n+](C)c1
inactive: outcome [1] | outcome [2] | outcome [15] | Potency [3] | outcome [4] | outcome [5] | outcome [8] | Potency [16] | Potency [9] | outcome [10] | outcome [11] | outcome [12] | outcome [13] | outcome [18] | activity change, positive = activation [17] 5.14% | outcome [14]

CCC(C)(C)C
inactive: outcome [1] | outcome [2] | outcome [15] | Potency [3] | outcome [4] | outcome [5] | outcome [8] | Potency [16] | Potency [9] | outcome [10] | outcome [11] | outcome [13] | outcome [18] | activity change, positive = activation [17] -3.65% | outcome [14]

O=C1Nc2ccccc2C1=O
inactive: outcome [1] | outcome [2] | Potency [3] | outcome [4] | outcome [6] | outcome [8] | Potency [19] | Potency [9] | outcome [10] | outcome [11] | outcome [12] | outcome [13] | activity change, positive = activation [17] -1.92% | outcome [14]
active: Potency [16] 13.6 µM

N=C(N)S(=O)O
inactive: outcome [1] | outcome [2] | outcome [15] | Potency [3] | outcome [4] | outcome [5] | outcome [8] | Potency [16] | Potency [9] | outcome [10] | outcome [11] | outcome [12] | outcome [13] | outcome [18] | activity change, positive = activation [17] 2.21% | outcome [14]

Cc1cc(C)c(N)c(Cl)c1
inactive: outcome [1] | outcome [2] | outcome [15] | Potency [3] | outcome [4] | outcome [5] | Potency [7] | outcome [8] | Potency [9] | outcome [10] | outcome [11] | outcome [12] | outcome [13] | outcome [14]

Cc1ccc2ccccc2n1
inactive: outcome [1] | outcome [2] | outcome [4] | outcome [5] | outcome [6] | Potency [7] | outcome [8] | Potency [9] | outcome [10] | outcome [11] | outcome [12] | outcome [13] | outcome [14]

O=C1CCCc2c(O)cccc21
inactive: outcome [1] | outcome [2] | Potency [3] | outcome [4] | outcome [5] | Potency [7] | outcome [8] | outcome [10] | outcome [11] | outcome [12] | outcome [13] | outcome [18] | activity change, positive = activation [17] 0.0223% [at 42.5 µM] | outcome [14]

C/C=C(\C)C=O
inactive: outcome [1] | outcome [2] | outcome [15] | outcome [4] | outcome [5] | outcome [8] | Potency [9] | outcome [10] | outcome [11] | outcome [12] | outcome [13] | outcome [14]

C=CC(=O)OCC[N+](C)(C)C
inactive: outcome [1] | outcome [2] | Potency [3] | outcome [4] | outcome [5] | outcome [8] | Potency [9] | outcome [10] | outcome [11] | outcome [12] | outcome [13] | outcome [14]

C=C(C)C(=O)OCCCC
inactive: outcome [1] | outcome [2] | Potency [20] | outcome [4] | outcome [5] | outcome [8] | Potency [9] | outcome [10] | outcome [11] | outcome [12] | outcome [13] | outcome [14]

C[C@H]1COc2c(C3(N)CC3)c(F)cc3c(=O)c(C(=O)O)cn1c23
inactive: outcome [1] | outcome [2] | Potency [3] | outcome [4] | outcome [5] | outcome [6] | Potency [7] | outcome [8] | Potency [9] | outcome [10] | outcome [11] | outcome [12] | outcome [13] | outcome [14]

C=CC(=O)CC
inactive: outcome [1] | outcome [2] | outcome [15] | outcome [4] | outcome [5] | outcome [8] | Potency [16] | Potency [9] | outcome [10] | outcome [11] | outcome [12] | outcome [13] | activity change, positive = activation [17] -1.79% | outcome [14]
